Laboratory results from PubChem BioAssay (NCI).
“And” between values parts separate entries of the source, which are not always exact repeats. Equal entries are not always repeated. Compounds without any hit were thinned out: in the full panel of roughly 83,000, 20% have a hit.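 Percent growth is the endpoint: 0 to 100 indicates growth inhibition (40 means 60% inhibition), 0 means no net growth, and negative values indicate cell death.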 The source made the active and inactive calls. The calls were made as follows: active = growth percent below 10; inactive = the rest.

What follows are molecules tested on MDA-MB-468 breast (assay: NCI-60 one-dose screen, 48 h (100 = growth as untreated, 0 = no growth, -100 = all killed)). Settings: 10 µM unless noted.

Structure (SMILES)	growth
CCCCCCCC(=O)Nc1nc2[nH]c(CN3CCN(Cc4cccc(I)c4)CC3)c(CN3CCN(Cc4cccc(I)c4)CC3)c2c(=O)[nH]1	-85.6% (active)
CCCC1OC(c2ccc(C(C)C)cc2)OCC1CC (stereo not given)	97.6% (inactive)
Cc1ccc(-c2nc([P+](c3ccccc3)(c3ccccc3)c3ccccc3)c(S(=O)(=O)c3ccc(C)cc3)o2)cc1	-21.5% (active)
C#Cc1ccc(-n2c(/C=C/c3ccc(O)c(OC)c3)nc3ncccc3c2=O)cc1	89.8% (inactive)
COc1ccc(-c2cc(Cc3cccs3)c(=O)n(Cn3cncn3)n2)cc1	102% (inactive)
COc1cc2oc(-c3cccc(NC(=O)c4cc(NC(=O)[C@H](C)NC(=O)OC(C)(C)C)ccc4C)c3)cc(=O)c2c(OC)c1OC	84.3% (inactive)
COc1ccc(/C=C(\C#N)c2cc3ccccc3n2S(C)(=O)=O)cc1	69.3% (inactive)
CCCCCCCCCCCCCCCCC(=O)O.CCCCCCCCCCCCCCCCCC(=O)O.CCCCCCCCCCCCCCCCCC(=O)O.CCCCCCCCCCCCCCCCCC(=O)O.CCCCCCCCCCCCCCCCCC(=O)O.CO[CH-]OC12COC1CC(O)C1(C)C(O)C(OC(C)O)C3=C(C)C(OC(=O)C(O)C([NH-])c4ccccc4)CC(O)(C(OC(=O)c4ccccc4)C21)C3(C)C.[Cu+].[Zn].[Zn].[Zn].[Zn].[Zn] (stereo not given)	-13.3% (active)
CCOc1ccc(C(C)=O)cc1NC(=O)c1cccc(-c2nnn(CC)n2)c1	17.5% (inactive)
COc1cccc(/C=C/C(=O)c2sc(Nc3ccc(O)cc3)nc2C)c1	97.2% (inactive)
COc1c(O)c2c3c(c1OC)-c1ccccc1CC3N(S(=O)(=O)c1ccc(C)cc1)CC2 (stereo not given)	37.1% (inactive)
COc1ccc(/C=C/C(=O)c2cccc(OCCCCOc3cccc(C(=O)/C=C/c4ccc(OC)c(OC)c4)c3)c2)cc1OC	23.1% (inactive)
COc1ccc(-n2nc(C)c3c(Nc4ccc(NC(=O)Nc5ccc(Cl)c(C(F)(F)F)c5)cc4)ncnc32)cc1	-19.9% (active)
CC1(C)CN(Cc2ccccc2)CCN1Cc1ccccc1	106% (inactive)
COc1ccc2nccc(/C=C/c3ccnc4ccc(OC)cc34)c2c1	110% (inactive)
CN1C2CCC1/C(=C\c1ccc(Cl)cc1)C(=O)/C2=C/c1ccc(Cl)cc1	59.1% (inactive)
O=C1NC(=O)C(Cc2ccc(OCc3ccc(-c4ccc(Cl)cc4Cl)cc3)cc2)S1 (stereo not given)	14.3% (inactive)
NC(=N\N=C\c1ccccc1O)/C(N)=N/N=C/c1ccccc1O	74% (inactive)
N#CCc1ncc(-c2ccc(C(F)(F)F)cc2)c(NC2CCCCCC2)n1	42.3% [100 µM] (inactive)
CCN(CC)CC(C)(C)C(=O)/C=C/c1ccccc1	-15.2% (active)

Structure (SMILES)	growth
CCN(CC)c1ccc(/C=C2\SC(=O)C(Nc3nnc(-c4cccnc4SCc4ccccc4)o3)C2=O)cc1 (stereo not given)	2.42% (active)
N=C(N)SCc1cccc2c(CSC(=N)N)cccc12	108% (inactive)
O=S(=O)(NCCNc1cc(-c2cn(-c3ccccc3)nc2-c2cccc(O)c2)ccn1)c1ccc(Br)cc1	-28.5% (active)
CC[N+](CC)=c1cc2oc3cc(N(C)C)ccc3nc-2cc1C	-14% (active)
CCOC(=O)C#Cc1c(C(=O)OCC)nnn1[C@@H]1O[C@H](COC(C)=O)[C@@H](OC(C)=O)[C@H]1OC(C)=O	61.5% (inactive)
COc1cc(CNC(=O)CCCC/C=C/C(C)C)ccc1O	94.6% (inactive) and 98.5% (inactive)
CCCCCCCCCCCC(=O)NCCCN(C)C	111% (inactive)
ClC1c2ccccc2CCc2ccccc21	111% (inactive)
CN(C)CCOc1ccc(-c2nc3ccc(-c4nc5ccc(N6CCN(C)CC6)cc5[nH]4)cc3[nH]2)cc1	40.2% (inactive)
CC(C)OC1OC(OC(C)C)C(OC(C)C)OC1OC(C)C (stereo not given)	101% (inactive)
CC1=C(CCC(C)NCc2ccc(OCCCN3CCCCC3)cc2)C(C)(C)CCC1 (stereo not given)	-92.7% (active)
Clc1ccc(-c2csc(Nc3cccc(Nc4csc(-c5ccc(Cl)cc5)n4)c3)n2)cc1	77% (inactive)
O=C(NNC(=S)Nc1ccccc1)c1ccc(Nc2ncnc3c2cnn3-c2cccc(Br)c2)cc1	101% (inactive)
C/C(=C(/c1ccc(Cl)cc1)c1ccc(OCCN2CCCCC2)cc1)c1ccccc1	90.6% (inactive)
COc1cccc(Nc2nc(SC)nc(-c3cccc([N+](=O)[O-])c3)c2C#N)c1	81.2% (inactive)
Cc1cc(N=Nc2ccc(-c3ccc(N=Nc4ccc(O)c(C(=O)O)c4)cc3)cc2)c(N)c(N=Nc2ccc(C(=O)O)cc2)c1N	92.6% (inactive)
CC(C)(C)c1ccc(-c2nnc(-c3nc4ccccc4nc3Cl)o2)cc1	7.12% (active)
CC/C=C\C[C@H]1C/C=C2/C(=O)C=C[C@@H]2C/C=C\CCCC(=O)O1	-33.6% (active)
COc1cc(C2C=C(C)N=C3SC=C(C)N32)cc(OC)c1OC (stereo not given)	-74.2% (active)
O=C1c2cccc3cccc(c23)C(=O)N1C/C=C/c1ccc2c3c(cccc13)C(=O)N(CCO)C2=O	79.8% (inactive)
